Source: PubChem BioAssay AID1159580 (chemical genetic matrix, 2015)
Several values for one entry are separate records, joined by “and”; a condition that tells them apart may be missing. Equal values may be shown once. About 2,000 (36%) of roughly 5,500 compounds were called active. Not shown: some 18% with an inconclusive outcome. Rule as the data show it: active = normalized growth mostly below about 0.91 (no sharp cut-off); inconclusive = no clear call, values can overlap the other calls; inactive = mostly above about 0.92. Some of the results follow.

Assay: chemical genetic growth profiling, strain panel (AID 1159580);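 also: tested at 20 µM; growth read once vehicle control cultures reached saturation at 30 °C; 1 = growth at the plate median or of vehicle wells; lower values mean less growth of the strain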
Details: S. cerevisiae deletion strains, growth OD

Measured: normalized growth

CCCCOc1ccc(CC(=O)NO)cc1
inactive: locus YAL021C, strain ccr4, hits give low values 0.987 | locus YAL026C, strain drs2, hits give low values 0.983 | locus YAL030W, strain snc1, hits give low values 1 | locus YBL061C, strain skt5, hits give low values 0.996 | locus YBR009C, strain hhf1, hits give low values 0.953 | locus YBR021W, strain FUR4, hits give low values 1.02 | locus YBR023C, strain chs3, hits give low values 0.993 | locus YBR171W, strain sec66, hits give low values 0.98 | locus YBR229C, strain ROT2, hits give low values 1 | locus YBR231C, strain swc5, hits give low values 0.988 | locus YBR279W, strain paf1, hits give low values 1 | locus YCL011C, strain gbp2, hits give low values 0.99 | locus YCL016C, strain dcc1, hits give low values 0.967 | locus YCL029C, strain bik1, hits give low values 1 | locus YCL061C, strain MRC1, hits give low values 1.01 | locus YCL069W, strain vba3, hits give low values 0.973 | locus YCR088W, strain abp1, hits give low values 1 | locus YDL005C, strain med2, hits give low values 0.994 | locus YDL035C, strain GPR1, hits give low values 0.977 | locus YDL040C, strain nat1, hits give low values 0.998 | locus YDL074C, strain BRE1, hits give low values 0.964 | locus YDL101C, strain DUN1, hits give low values 0.99 | locus YDL134C, strain PPH21, hits give low values 0.965 | locus YDL185W, strain tfp1, hits give low values 1 | locus YDL192W, strain arf1, hits give low values 1.01 | locus YDR001C, strain nth1, hits give low values 0.991 | locus YDR069C, strain doa4, hits give low values 1 | locus YDR101C, strain arx1, hits give low values 0.988 | locus YDR137W, strain rgp1, hits give low values 0.857 | locus YDR150W, strain NUM1, hits give low values 0.992 | locus YDR159W, strain sac3, hits give low values 0.96 | locus YDR162C, strain NBP2, hits give low values 0.99 | locus YDR195W, strain ref2 0.94 | locus YDR297W, strain sur2, hits give low values 0.992 | locus YDR318W, strain mcm21, hits give low values 1.01 | locus YDR334W, strain swr1, hits give low values 1.02 | locus YDR335W, strain msn5, hits give low values 1.01 | locus YDR388W, hits give low values 1 | locus YDR392W, strain spt3, hits give low values 0.935 | locus YDR502C, strain sam2, hits give low values 0.997 | locus YEL003W, strain gim4, hits give low values 0.97 | locus YEL037C, strain rad23, hits give low values 0.993 | locus YEL061C, strain CIN8 (second series), hits give low values 0.994 | locus YEL061C, strain CIN8, hits give low values 0.996 | locus YER015W, strain faa2, hits give low values 1 | locus YER016W, strain bim1, hits give low values 0.997 | locus YER110C, hits give low values 1.02 | locus YER111C, strain swi4, hits give low values 0.996 | locus YER155C, strain BEM2 (second series), hits give low values 0.939 | locus YER155C, strain BEM2, hits give low values 0.994 | locus YER167W, strain BCK2, hits give low values 0.989 | locus YFR010W, strain ubp6, hits give low values 0.999 | locus YGL078C, strain dbp3, hits give low values 1 | locus YGL086W, strain mad1, hits give low values 1 | locus YGL167C, strain pmr1, hits give low values 1.01 | locus YGL173C, strain kem1, hits give low values 1.02 | locus YGL227W, strain vid30, hits give low values 0.993 | locus YGL240W, strain doc1, hits give low values 0.997 | locus YGL248W, strain PDE1, hits give low values 0.965 | locus YGL253W, strain hxk2, hits give low values 0.975 | locus YGR078C, strain PAC10, hits give low values 0.957 | locus YGR135W, strain pre9, hits give low values 1 | locus YGR229C, strain SMI1, hits give low values 0.916 | locus YGR252W, strain gcn5, hits give low values 0.878 | locus YHR013C, strain ard1, hits give low values 0.978 | locus YHR027C, strain rpn1, hits give low values 1.01 | locus YHR030C, strain SLT2, hits give low values 0.994 and 1.05 | locus YHR079C, strain IRE1 (second series), hits give low values 1.01 | locus YHR079C, strain IRE1, hits give low values 1 | locus YHR094C, strain hxt1, hits give low values 1 | locus YHR129C, strain ARP1, hits give low values 0.994 | locus YHR142W, strain chs7, hits give low values 0.961 | locus YHR200W, strain rpn10, hits give low values 1.01 | locus YIL066C, strain RNR3, hits give low values 0.915 | locus YIL073C, strain SPO22, hits give low values 0.974 | locus YIL125W, strain kgd1, hits give low values 0.997 | locus YIR030C, strain dcg1, hits give low values 1 | locus YJL092W, strain hpr5, hits give low values 0.997 | locus YJL095W, strain BCK1 (second series), hits give low values 1 | locus YJL095W, strain BCK1, hits give low values 0.959 and 1.01 | locus YJL115W, strain asf1, hits give low values 1 | locus YJL129C, strain trk1, hits give low values 0.966 | locus YJL134W, strain LCB3, hits give low values 0.996 | locus YJL154C, strain vps35, hits give low values 0.997 | locus YJL164C, strain tpk1, hits give low values 0.985 | locus YJL166W, strain qcr8, hits give low values 0.922 | locus YJL168C, strain set2, hits give low values 1 | locus YJL187C, strain SWE1 (second series), hits give low values 0.991
